Screens: PubChem BioAssay, National Center for Advancing Translational Sciences (NCATS)
An excerpt weighted towards active compounds, which were near 2.4% of everything screened.
D2 PAM-1 = positive allosteric modulators of human D2 dopamine receptor; P14416; HEK293 T-REx D2, calcium flux, EC20 dopamine potentiation; potentiation, % at 10 µM; actives 0.34% (n = 340,000); AID 485347;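 active = potentiation over 3 SD above the plate norm, cut at about 30% in these data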
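Cells plated with tetracycline inducer and held overnight at 30 C; calcium dye loaded 30–90 min at room temperature; baseline taken, compound added and read 180 s; EC20 dopamine then added and read 180 s.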
D2 PAM-2 = human D2 receptor positive allosteric modulation; P14416; DiscoveRx D2 beta-arrestin cells, luminescence, 90 min; 100% = 57 uM dopamine signal; potentiation, % (concentration not given with the values); actives 0.23% (n = 360,000); AID 624464; in the data active = potentiation above about 50%; inconclusive = mostly about 30% to 49%
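D2 cells co-treated with compound plus 50 nM dopamine (EC20) for 90 min at 37 deg C to detect potentiation. Beta-arrestin recruitment was read as enzyme-fragment luminescence after 1 h at ambient temperature. Full response was set by 57 uM dopamine.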
D2 ag-1 = activates the human D2 dopamine receptor. DiscoveRx PathHunter D2 beta-arrestin, luminescence, 90 min; 100% = 57 uM dopamine signal. AID 624465. P14416. actives 0.084% (n = 360,000). activation, % (test concentration not listed); in the data active = activation above about 40%; inconclusive = between about 15% and that limit
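Agonist mode: compounds alone added to overnight-plated D2 PathHunter cells for 90 min at 37 C, with 57 uM final dopamine (EC100) defining full response. Beta-arrestin recruitment detected by chemiluminescent reagent, read after 1 h at ambient temperature.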
D2 ag-2 = activates the human D2 dopamine receptor. P14416. HEK293 T-REx D2 cells, calcium flux agonist mode. activation, % at 2 µM. actives 0.53% (n = 340,000);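 active = activation over 3 SD above normal in the single-dose calcium agonist read, cut at about 30% in these data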
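Tetracycline-induced HEK293 Trex cells with D2 receptor force-coupled to calcium signaling, plated overnight at 30 C and loaded with no-wash calcium dye. Calcium flux read kinetically for 180 s after compound addition; responses flag agonists.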
D2 antagonist = antagonizes the human D2 dopamine receptor | P14416 | HEK293 TREx D2 cells, calcium flux, dopamine EC80 | inhibition, % at 10 µM | actives 2% (n = 340,000) | AID 485344; in the data active = inhibition above about 30%; inactive = below that, where a call was filed
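Dopamine at EC80 is the agonist stimulus; test compounds precede it by 180 s. Calcium flux read kinetically in a force-coupled, inducible HEK293 T-REx D2 cell line.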
D3 ag = confirmation of human D3 dopamine receptor agonists, beta-arrestin | actives 4% (n = 2,300) | Potency, µM (series often up to 76.9 µM), hits mostly activators | DiscoveRx D3 beta-arrestin cells, luminescence, 90 min | shares compounds with D2 ag-2; note: nearly all actives have a fitted effect of over 70% in size
Target sequence (P35462 whole entry, looked up): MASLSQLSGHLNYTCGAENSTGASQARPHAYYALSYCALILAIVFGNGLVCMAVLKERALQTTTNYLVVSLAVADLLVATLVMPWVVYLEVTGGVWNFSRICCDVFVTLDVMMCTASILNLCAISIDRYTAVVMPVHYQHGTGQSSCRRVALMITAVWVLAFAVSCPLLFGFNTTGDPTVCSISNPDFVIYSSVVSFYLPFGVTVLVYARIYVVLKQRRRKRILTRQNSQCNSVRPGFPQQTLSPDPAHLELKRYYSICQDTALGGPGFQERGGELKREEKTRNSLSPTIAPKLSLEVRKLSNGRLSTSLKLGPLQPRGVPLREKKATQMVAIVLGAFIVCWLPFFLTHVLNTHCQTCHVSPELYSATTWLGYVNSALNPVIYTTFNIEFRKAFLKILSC
D2 ag-3 = D2 receptor agonism, beta-arrestin counterscreen | shares compounds with D2 ag-2 | Potency, µM (series often up to 76.9 µM), actives largely listed as activators | actives 5.9% (n = 2,300) | DiscoveRx PathHunter D2 beta-arrestin, luminescence, 90 min; response scale: percent relative to full dopamine signal; note: nearly all actives have a fitted effect of over 70% in size
Each line names hits and unclear results; the compound was inactive in the other large screens (follow-up assays come after a bar, where shown). Unless noted, calls come from the whole dose curve; as a rule, active = well fitted activation curve with a large enough effect; inconclusive = small, poorly fitted or top-dose-only effect; inactive = flat fitted curve, though single readings scatter.

Cc1ccc(Cn2cccc(C(=O)Nc3ccc(C)c(Cl)c3)c2=O)cc1	none (no result: D2 PAM-2, D2 ag-1, D2 antagonist)
CCN(C(=O)CN1CC=C(c2ccccc2)CC1)c1c(N)n(Cc2ccccc2)c(=O)[nH]c1=O	none | D3 ag inactive | D2 ag-3 inactive
O=C(CCN1C(=O)COc2ccccc21)N1CCC2(CC1)OCCO2	D2 ag-2 56 | D3 ag inactive | D2 ag-3 inactive
CC(=O)N1CCC(N2CCCC(C(=O)c3cccc(Cl)c3)C2)CC1 (stereo not given)	D2 PAM-2 55, D2 ag-1 58, D2 ag-2 84, D2 antagonist 78 | D3 ag inconclusive | D2 ag-3 inconclusive
Cc1ccc(-n2c(/C=C/c3ccc(Br)s3)nc3ccccc3c2=O)cc1	none (no result: D2 PAM-2, D2 ag-1, D2 antagonist)
CSc1ccc(C(=O)C2CCCN(C)C2)cc1 (stereo not given)	none
COC(=O)C1=C(c2ccccc2OCc2ccccc2)C[C@@H]2CC[C@H]1N2C(=O)NCc1ccc(OC)c(OC)c1	none | D3 ag inactive | D2 ag-3 inactive
CCC(C)C(NC(=O)CCCNC(=O)CCC(=O)OC1O[C@H]2OC3(C)CC[C@H]4[C@H](C)CCC(C1C)C24OO3)C(=O)O (stereo not given in full)	none (no result: D2 PAM-2, D2 ag-1)
CCn1ccnc1CN1CCCC(C(=O)c2ccc(SC)cc2)C1 (stereo not given)	none
Cc1ccc(Cn2cccc(C(=O)Nc3nnc(C)s3)c2=O)cc1	none (no result: D2 PAM-2, D2 ag-1, D2 antagonist)
O=C(CCN1CC=C(c2ccccc2)CC1)NCc1ccccc1	none (no result: D2 PAM-1, D2 ag-2, D2 antagonist)
COc1ccc(NC(=O)CCc2nc(C3=CCN(Cc4cccc(Cl)c4)CC3)no2)cc1OC	none (no result: D2 PAM-2, D2 ag-1, D2 antagonist)
COc1ccc(OCC(=O)N2CCN(Cc3cc(=O)n4nc(-c5ccccc5C)sc4n3)CC2)cc1	none (no result: D2 PAM-2, D2 ag-1, D2 antagonist)
COc1ccccc1N1CCN(Cc2ccc(Br)s2)CC1	D2 ag-2 61, D2 antagonist 85 | D3 ag inactive | D2 ag-3 inactive
CC1=CC(=O)C2=C(C)CC(O)C3C(C)C(=O)OC3C12 (stereo not given)	D2 antagonist 35.2
CCOc1ccc2nc(NC(=O)c3cccn(Cc4ccccc4Cl)c3=O)sc2c1	none (no result: D2 PAM-2, D2 ag-1, D2 antagonist)
COc1cccc(-c2nn3c(=O)cc(CN4CCN(C(=O)COc5ccccc5C)CC4)nc3s2)c1	none (no result: D2 PAM-2, D2 ag-1, D2 ag-2, D2 antagonist)
O=c1c2ccccc2nc(/C=C/c2cccc3ccccc23)n1-c1ccccc1Cl	none (no result: D2 PAM-2, D2 ag-1, D2 ag-2, D2 antagonist)
Cc1cccc(Cn2cccc(C(=O)Nc3ccc(F)cc3F)c2=O)c1	none (no result: D2 PAM-2, D2 ag-1, D2 antagonist)
COc1ccc(NC(=O)CN2CC=C(c3ccccc3)CC2)cc1S(=O)(=O)N1CCOCC1	D2 ag-2 54 | D3 ag inconclusive | D2 ag-3 inactive
CC(C)C[C@H]1C(=O)N2CCC[C@H]2[C@]2(O)O[C@](NC(=O)[C@@H]3C=C4c5cccc6[nH]cc(c56)C[C@H]4N(C)C3)(C(C)C)C(=O)N12	D2 PAM-2 inconclusive, D2 ag-1 106, D2 ag-2 76, D2 antagonist 72 | D3 ag inconclusive | D2 ag-3 1µM
COc1ccc(CCN)cc1O	none (no result: D2 PAM-1, D2 ag-2, D2 antagonist)
CCCN1CC[C@@H]2c3cc(O)ccc3CC[C@@H]21	D2 ag-2 65.6, D2 antagonist 73.0 | D3 ag inconclusive | D2 ag-3 inconclusive
CN(C)c1cccc(CN2CCN(c3ccccc3)CC2)c1	none (no result: D2 PAM-1, D2 ag-2, D2 antagonist)
O=C(CN1C(=O)CN=C(c2ccccc2)c2ccccc21)Nc1cccc(C(F)(F)F)c1	none (no result: D2 PAM-1, D2 PAM-2, D2 ag-1, D2 antagonist)
COc1ccccc1N1CCN(Cc2cccc(OC)c2O)CC1	D2 ag-2 74, D2 antagonist 81 | D3 ag inactive | D2 ag-3 inactive
CCC(=O)N1CC(=O)Nc2ccc(C)cc2C1c1ccc(F)cc1 (stereo not given)	none (no result: D2 PAM-2, D2 ag-1, D2 antagonist)
C=CCN1CCc2cccc3c2[C@H]1Cc1ccc(O)c(O)c1-3	D2 PAM-2 114, D2 ag-1 219, D2 ag-2 88, D2 antagonist 89 | D3 ag 0.02µM | D2 ag-3 0.045µM
Cc1ccc(Cn2cccc(C(=O)Nc3ccc4c(c3)OCO4)c2=O)cc1	none (no result: D2 PAM-2, D2 ag-1, D2 antagonist)
CC(C)C[C@H]1C(=O)N2CCC[C@H]2[C@]2(O)O[C@](NC(=O)[C@@H]3C=C4c5cccc6[nH]c(Br)c(c56)CC4N(C)C3)(C(C)C)C(=O)N12 (stereo not given in full)	D2 PAM-2 inconclusive, D2 ag-1 55, D2 ag-2 80, D2 antagonist 94 | D3 ag inconclusive | D2 ag-3 0.28µM
CN1CCN(Cc2ccc(Br)s2)CC1	none
CNCCc1ccc(O)c(O)c1	D2 PAM-2 66.4, D2 ag-1 76.5 (no result: D2 PAM-1, D2 ag-2, D2 antagonist)
Nc1ccc(N2CCN(Cc3ccccc3Cl)CC2)c(Cl)c1	none
Cc1ccccc1-c1nc(CN2C(=O)CN=C(c3ccccc3)c3ccccc32)c(C)o1	none (no result: D2 PAM-2, D2 ag-1, D2 antagonist)
CC(C)CC(C)N (stereo not given)	none | D3 ag inactive | D2 ag-3 inactive
CCC(CO)NC(=O)C1C=C2c3cccc4[nH]cc(c34)CC2N(C)C1 (stereo not given)	D2 PAM-2 inconclusive, D2 ag-1 114, D2 ag-2 84, D2 antagonist 81 | D3 ag 2.8µM | D2 ag-3 7.1µM
Cc1cccc(Cn2cccc(C(=O)Nc3nc4ccccc4s3)c2=O)c1	none (no result: D2 PAM-2, D2 ag-1, D2 antagonist)
NNC(N)=O	D2 antagonist 31 | D3 ag inactive | D2 ag-3 inactive
COC(=O)C1=C(c2ccc(F)cc2OCc2ccccc2)C[C@@H]2CC[C@H]1N2C(=O)NCc1ccccc1Cl	none | D3 ag inactive | D2 ag-3 inactive
CCCN1CCO[C@@H]2c3cc(O)ccc3OC[C@H]21	D2 PAM-2 97, D2 ag-1 83, D2 ag-2 68, D2 antagonist 72 | D3 ag 0.045µM | D2 ag-3 0.071µM
CC(=O)NCCc1c[nH]c2ccccc12	none
COc1ccc(CNCCc2c[nH]c3ccccc23)c(OC)c1C	D2 antagonist 33 | D3 ag inactive | D2 ag-3 inactive
CC(CCc1ccccc1)NCCC#N (stereo not given)	D2 ag-2 76.7 | D3 ag inconclusive | D2 ag-3 inactive
NNCc1cccc(O)c1	none
